Most compounds without a hit are left out; they make up all but 7.7% or so of the library.
FMDV inh – High Throughput Screening for Foot and Mouth Disease Virus Antivirals | FMDV antiviral cell-based qHTS | Potency, µM (highest dose often 57.9 µM), without a hit: at the highest dose activity change, negative = inhibition, usual class: inhibitors | 410,000 tested, 1.2% active | AID 1159524, 2015; calls by dose curve; tested in HEK293T cells; note: read-out not given here; potency is the fitted concentration of half-maximal effect; nearly all actives have a fitted effect of over 45% in size
Tb PYK inh – qHTS of Trypanosoma Brucei Inhibitors; 410,000 tested, 0.12% active; Potency, µM (doses to about 76.8 µM), inactives show at the top dose activity, negative = inhibition, usual class: inhibitors; pyruvate kinase (Trypanosoma brucei), Q57TT1; TbPYK enzyme, Kinase-Glo Plus ATP luminescence, 45 min; note: potency is the fitted concentration of half-maximal effect; nearly all actives have a fitted effect of over 50% in size
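In this concentration-response screen, enzyme-free wells defined baseline while DMSO plates tracked drift. Each reaction combined TbPYK, substrate, compound and 130 uM ADP for 45 min at room temperature. Kinase-Glo Plus luminescence gave the signal.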
Sm TGR block – qHTS Assay for the Inhibitors of Schistosoma Mansoni Peroxiredoxins. purified TGR, DTNB reduction, TNB absorbance 405 nm. Potency, µM (series often up to 114 µM), for the others: at the top dose activity change, negative = inhibition, usual class: inhibitors. 360,000 tested, 3% active; note: potency is the fitted concentration of half-maximal effect; nearly all actives have a fitted effect of over 60% in size
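TGR 20 nM + NADPH 100 uM (dispensed conc.), cpd preinc 15 min RT; start with NADPH (500 uM addition) then DTNB (15 mM addition). Kinetic TNB absorbance, 405 nm filter. Four-parameter Hill fit across titration.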
RE007 growth inh – qHTS Assay for Inhibitors of the HIV-1 protein Vpr. S. pombe RE007 Vpr strain, BacTiter-Glo ATP luminescence, 24 h. Potency, µM (titrated, usually from 92.2 µM), for the others: top-dose activity change, negative = less growth, actives largely listed as inhibitors. 360,000 tested, 0.21% active; active = well fitted falling curve with a large enough effect; inconclusive = small, poorly fitted or top-dose-only effect; inactive = no such curve, though single readings can be large or run the other way; note: potency is the fitted concentration of half-maximal effect; nearly all actives have a fitted effect of over 50% in size
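Fission yeast RE007 carrying one integrated HIV-1 vpr copy, seeded at OD 0.01 in PMG+AL medium with 23 nL pinned compound. Grown 24 h at 30 degrees; viability read by BacTiter-Glo luminescence after 5 min.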
HCMV inh – qHTS Assay for inhibitors of the human cytomegalovirus (HCMV); activity change, negative = inhibition, % at 57.5 µM; HFF cells, HCMV-luciferase reporter, 72 h; active compounds read low; AID 1259415, 2018; 410,000 tested, 4.5% active; in the data active = activity change below about -60%; inconclusive = no clear call, values can overlap the other calls; inactive = above about -39%
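Two compound doses tested in HFFs infected with HCMV-luciferase, MOI 1 PFU/cell, 72 h at 37C. Lysate luminescence read with OneGlo; data normalized against buffer-only and 10uM Salinomycin inhibitor controls.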
Giardia FBPA inh-1 – qHTS Assay for Inhibitors of Fructose-1,6-bisphosphate Aldolase from Giardia Lamblia; A8B2U2; purified Giardia FBPA; Potency, µM (top dose mostly 59.6 µM), inactives show at the highest dose activity, negative = inhibition, most hits filed as inhibitors; 290,000 tested, 0.71% active; AID 2451, 2010; note: potency is the fitted concentration of half-maximal effect; nearly all actives have a fitted effect of over 55% in size
Target sequence (A8B2U2 whole entry, looked up): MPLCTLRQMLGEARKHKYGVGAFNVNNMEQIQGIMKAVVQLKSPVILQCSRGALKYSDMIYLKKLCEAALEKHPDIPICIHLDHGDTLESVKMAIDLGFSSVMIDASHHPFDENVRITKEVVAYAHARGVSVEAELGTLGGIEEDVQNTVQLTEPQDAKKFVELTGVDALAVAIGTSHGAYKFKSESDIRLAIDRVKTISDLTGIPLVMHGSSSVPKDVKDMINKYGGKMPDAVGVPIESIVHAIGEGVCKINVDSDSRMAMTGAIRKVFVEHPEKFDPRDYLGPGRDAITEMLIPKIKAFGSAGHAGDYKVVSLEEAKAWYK
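40 nM FBPA preincubated 10 min at RT with compound (up to 57.5 uM final), then substrate plus GAPDH/TPI/NAD/arsenate coupling and diaphorase/resazurin added. Fluorescence read after 20 min at RT, 525/598 nm.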
Giardia growth – qHTS Assay for Inhibitors of Fructose-1,6-bisphosphate Aldolase from Giardia Lamblia: Giardia lamblia growth inhibition; 1,500 tested, 5% active; AID 2785, 2010; shares compounds with Giardia FBPA inh-1; Potency, µM (doses to about 57.5 µM), without a hit: at the highest dose activity change, negative = inhibition, actives largely listed as inhibitors; Giardia lamblia trophozoite growth inhibition;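 note: potency is the fitted concentration of half-maximal effect; trophozoites exposed to compound for 48 h at 37 °C; nearly all actives have a fitted effect of over 70% in size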
Mammal cell tox – qHTS Assay for Inhibitors of Fructose-1,6-bisphosphate Aldolase from Giardia Lamblia: Mammalian cellular toxicity. shares compounds with Giardia FBPA inh-1. mammalian cell viability counter-screen, qHTS. Potency, µM (series often up to 57.5 µM), for the others: top-dose viability change, negative = toxicity, hits mostly inhibitors. 1,500 tested, 4% active. AID 2786, 2010;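 note: Chinese hamster ovary cells used as mammalian cytotoxicity surrogate; viability measured as cellular ATP by luminescence; potency is the fitted concentration of half-maximal effect; compound exposure lasted 48 h before reading; nearly all actives have a fitted effect of over 60% in size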
Giardia FBPA inh-2 – qHTS Assay for Inhibitors of Fructose-1,6-bisphosphate Aldolase from Giardia Lamblia: Primary screen confirmation. shares compounds with Giardia FBPA inh-1. purified Giardia aldolase enzyme activity, qHTS. Potency, µM (titrated, usually from 57.5 µM), inactives show top-dose activity change, negative = inhibition, actives largely listed as inhibitors. 1,500 tested, 5% active; note: potency is the fitted concentration of half-maximal effect; nearly all actives have a fitted effect of over 45% in size
Rabbit aldolase – qHTS Assay for Inhibitors of Fructose-1,6-bisphosphate Aldolase from Giardia Lamblia: Rabbit FBPA Selectivity. 1,500 tested, 4% active. Potency, µM (series often up to 57.5 µM), for the others: top-dose activity, negative = inhibition, most hits filed as inhibitors. shares compounds with Giardia FBPA inh-1. Rabbit muscle FBPA enzyme inhibition, selectivity counter-screen; note: potency is the fitted concentration of half-maximal effect; nearly all actives have a fitted effect of over 60% in size
GAPDH coupling – qHTS Assay for Inhibitors of Fructose-1,6-bisphosphate Aldolase from Giardia Lamblia: Coupling assay counterscreen confirmation | shares compounds with Giardia FBPA inh-1 | GAPDH coupling enzyme counterscreen, biochemical, qHTS | Potency, µM (series often up to 57.5 µM), for the others: at the top dose activity change, negative = inhibition, hits mostly inhibitors | 1,500 tested, 6% active | AID 2795, 2010; note: potency is the fitted concentration of half-maximal effect; nearly all actives have a fitted effect of over 55% in size
* = called active by the depositor; ? = inconclusive; · = not tested or not shown; [ ] = remark or other dose. Unless noted, calls come from the whole dose curve; as a rule, active = well fitted curve in the direction sought with a large enough effect; inconclusive = small, poorly fitted or top-dose-only effect, or another doubt; inactive = no such curve, though single readings can be large; an effect the other way counts as inactive or inconclusive. % is set by controls: 0 for no effect and ±100 for the full control effect.

SMILES | FMDV inh | Tb PYK inh | Sm TGR block | RE007 growth inh | HCMV inh | Giardia FBPA inh-1 | Giardia growth | Mammal cell tox | Giardia FBPA inh-2 | Rabbit aldolase | GAPDH coupling
Cc1ccc(S(=O)(=O)Nc2ncccn2)cc1 | -4.2% | -2.0% | -13.9% | 1.2% | -6.9 | 22.4µM* | -6.7% | 21.1% | 5.4% | 18.0% | 6.4%
O=C(O)COc1ccccc1C(Nc1cccnc1)c1cc(Cl)c2cccnc2c1O (stereo not given) | -5.8% | 29.9% | 1µM* | 13.1% | · | 17.7µM* | 29.6% | 11.4% | -16.5% | -6.2% | 2.9%
CC(C)(C)NC(=O)c1cc(Cl)ccc1[N+](=O)[O-] | -19.7% | 0.9% | -2.2% | 0.0% | -9.6 | 3.5% | · | · | · | · | ·
O=S(=O)(c1ccc(F)cc1)N1CCN(CC(O)COc2ccccc2F)CC1 (stereo not given) | -22.9% | -0.8% | -7.9% | -2.6% | ? | 28.2µM* | ? | -15.2% | 1.7% | 0.7% | 6.9%
COC(=O)COc1ccc(S(=O)(=O)N2CCN(c3ccccc3)CC2)cc1 | -1.5% | 3.6% | · | -2.0% | -5.3 | 5.3% | · | · | · | · | ·
O=C(NCc1ccc(F)cc1Cl)c1ccc(CSCc2ccccc2Cl)o1 | -15.9% | -3.8% | -1.5% | · | ? | · | · | · | · | · | ·
O=C(O)Cn1c2ccccc2c2n[nH]c(=S)nc21 | 16.2% | ? | -36.0% | 8.1% | 12.9 | 8.91µM* | 19.3% | -2.8% | 6.6% | 3.9% | 8.2%
CNC(=S)N(C)CCc1cc2c(c(OC)c1C=C1C(=O)NC(=O)NC1=O)OCO2 | -20.5% | -10.5% | ? | 3.5% | -5.1 | 7.06µM* | -8.9%[38.3 µM] | -6.1% | -8.7% | 0.5% | 2.5%
NC(=O)C1CCN(CC(=O)Nc2nccs2)CC1 | 1.2% | 4.6% | 0.8% | -9.0% | 10.1 | 3.55µM* | ? | -5.6% | -24.8% | 0.6% | 13.9%
O=C(CC1C(=O)NCCN1Cc1cccc(F)c1)NCCCN1CCCC1=O (stereo not given) | -8.0% | -5.5% | 0.0% | -0.2% | 20.9 | -8.1% | · | · | · | · | ·
O=C(O)c1cccc(-n2c(-c3cnccn3)n[nH]c2=S)c1 | -12.7% | -19.1% | 4.6% | -1.9% | -11.9 | 19.9µM* | 9.8%[10.4 µM] | -0.7% | -0.4% | 3.3% | 7.8%
Cc1cc(C)c(NC(=O)CSc2nc(=O)n(Cc3cccnc3)c3c2CCC3)c(C)c1 | 43.1% | 0.2% | 0.5% | · | -5.0 | · | · | · | · | · | ·

High-throughput results: PubChem BioAssay, National Center for Advancing Translational Sciences (NCATS)
